Screen size: about 5,500 compounds; about 2,000 (36%) were called active. Inconclusive results (about 18%) are left out. Rule as the data show it: active = normalized growth mostly below about 0.91 (no sharp cut-off); inconclusive = no clear call, values can overlap the other calls; inactive = mostly above about 0.92. The list shows a part of the results.
Test: chemical genetic growth profiling, strain panel (AID 1159580);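 also: tested at 20 µM; growth read once vehicle control cultures reached saturation at 30 °C; 1 = growth at the plate median or of vehicle wells; lower values mean less growth of the strain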
Details: S. cerevisiae deletion strains, growth OD

Measured: normalized growth

O=C1OC(Nc2ccccc2SCc2ccccc2Cl)c2ccccc21 (stereo unspecified)
active: locus YLR113W, strain HOG1, hits give low values 0.832
inactive: locus YAR019C, strain CDC15, hits give low values 0.985 | locus YBL105C, strain PKC1, hits give low values 0.977 | locus YBR135W, strain CKS1, hits give low values 0.97 | locus YBR136W, strain MEC1, hits give low values 0.973 | locus YBR160W, strain CDC28, hits give low values 0.981 | locus YDL017W, strain CDC7, hits give low values 0.989 | locus YDL028C, strain MPS1, hits give low values 0.984 | locus YDL101C, strain DUN1, hits give low values 0.971 | locus YDL108W, strain KIN28, hits give low values 0.977 | locus YDL132W, strain cdc53, hits give low values 0.962 | locus YDL214C, strain PRR2, hits give low values 0.903 | locus YDR052C, strain DBF4, hits give low values 0.989 | locus YDR054C, strain cdc34, hits give low values 0.98 | locus YDR226W, strain ADK1, hits give low values 0.965 | locus YDR477W, strain SNF1, hits give low values 0.928 | locus YER123W, strain YCK3, hits give low values 0.89 | locus YER133W, strain GLC7, hits give low values 0.897 | locus YFL009W, strain cdc4, hits give low values 0.97 | locus YFL029C, strain CAK1, hits give low values 0.971 | locus YFR003C, strain YPI1, hits give low values 0.983 | locus YFR019W, strain FAB1, hits give low values 0.886 | locus YFR028C, strain CDC14, hits give low values 0.967 | locus YGR040W, strain KSS1, hits give low values 0.899 | locus YGR052W, strain FMP48, hits give low values 0.87 | locus YGR092W, strain DBF2, hits give low values 0.855 | locus YHR030C, strain SLT2, hits give low values 0.867 | locus YHR079C, strain IRE1, hits give low values 0.905 | locus YHR082C, strain KSP1, hits give low values 0.948 | locus YHR205W, strain SCH9, hits give low values 0.798 | locus YIL147C, strain SLN1, hits give low values 0.977 | locus YJL095W, strain BCK1, hits give low values 0.814 | locus YJL128C, strain PBS2, hits give low values 0.937 | locus YJL157C, strain FAR1, hits give low values 0.905 | locus YJR016C, strain ILV3, hits give low values 0.98 | locus YJR066W, strain TOR1 (second series), hits give low values 0.846 | locus YJR066W, strain TOR1, hits give low values 0.914 | locus YKL048C, strain ELM1, hits give low values 0.963 | locus YKL067W, strain YNK1, hits give low values 0.908 | locus YKL101W, strain HSL1, hits give low values 0.907 | locus YKL193C, strain SDS22, hits give low values 0.979 | locus YKL203C, strain TOR2, hits give low values 0.93 | locus YLR133W, strain CKI1, hits give low values 0.899 | locus YLR403W, strain SFP1, hits give low values 0.83 | locus YML070W, strain DAK1, hits give low values 0.903 | locus YMR001C, strain CDC5, hits give low values 0.98 | locus YMR205C, strain PFK2 (second series), hits give low values 0.912 | locus YMR277W, strain FCP1, hits give low values 0.979 | locus YNL006W, strain LST8, hits give low values 0.975 | locus YNL020C, strain ARK1, hits give low values 0.916 | locus YNL161W, strain CBK1, hits give low values 0.976 | locus YNL183C, strain NPR1, hits give low values 0.909 | locus YNL207W, strain RIO2, hits give low values 0.968 | locus YNL222W, strain SSU72, hits give low values 0.974 | locus YNL307C, strain MCK1 (second series), hits give low values 0.862 | locus YOL078W, strain AVO1, hits give low values 0.97 | locus YOL136C, strain PFK27, hits give low values 0.854 | locus YOR061W, strain CKA2, hits give low values 0.888 | locus YOR119C, strain RIO1, hits give low values 0.964 | locus YOR231W, strain MKK1, hits give low values 0.895 | locus YOR329C, strain SCD5, hits give low values 0.984 | locus YPL031C, strain PHO85, hits give low values 0.912 | locus YPL153C, strain RAD53, hits give low values 0.934 | locus YPL204W, strain HRR25, hits give low values 0.882 | locus YPL209C, strain IPL1, hits give low values 0.978 | locus YPL256C, strain CLN2, hits give low values 0.953 | locus YPR025C, strain CCL1, hits give low values 0.984 | locus YPR106W, strain ISR1, hits give low values 0.976 | locus YPR111W, strain DBF20, hits give low values 0.955 | strain NNK1, hits give low values 0.971 | strain TSCII, hits give low values 0.965
